Screens: PubChem BioAssay, National Center for Advancing Translational Sciences (NCATS)
This is a sample that favours compounds with a hit; in the whole collection about 2.3% have one here.
Tau ThT inhib – blocks human tau fibril formation measured by thioflavin T. recombinant tau K18 P301L, heparin-induced fibrillization, ThT fluorescence. Potency, µM (highest dose often 57.4 µM), most hits filed as inhibitors. 2.1% of 270,000 active. AID 1460; active = well fitted curve in the direction sought with a large enough effect; inconclusive = small, poorly fitted or top-dose-only effect, or another doubt; inactive = no such curve, though single readings can be large; an effect the other way counts as inactive or inconclusive; also: nearly all actives have a fitted effect of over 55% in size
Target sequence (P10636 561-689 P618L limits assumed): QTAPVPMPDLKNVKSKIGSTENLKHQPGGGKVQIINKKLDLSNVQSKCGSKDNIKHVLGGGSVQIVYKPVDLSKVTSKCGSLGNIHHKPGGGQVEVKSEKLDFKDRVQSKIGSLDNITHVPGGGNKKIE
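ThT emission at 510 nm, taken 1 hr after adding 30 uM dye, quantifies aggregates formed when 20 uM heparin acts on human tau K18 P301L for 6 hr at 37 C.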
USP1 inh – USP1/UAF1 (human) deubiquitinase inhibition; recombinant USP1/UAF1, Ub-Rhodamine cleavage fluorescence; Potency, µM (highest dose often 57.1 µM), usual class: inhibitors; O94782; 0.23% of 390,000 active; active = well fitted curve in the direction sought with a large enough effect; inconclusive = small, poorly fitted or top-dose-only effect, or another doubt; inactive = no such curve, though single readings can be large; an effect the other way counts as inactive or inconclusive; also: nearly all actives have a fitted effect of over 60% in size
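USP1/UAF1 complex (1 nM) preincubated 15 min at room temperature with compound, then Ub-Rho substrate (150 nM final) added. Kinetic fluorescence at 480/540 nm over 6 reads at 60 s intervals; 50 mM HEPES pH 7.8, 0.5 mM EDTA, 0.1 mg/ml BSA, 1 mM TCEP, 0.01% Tween-20.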
Tau fibril FP – blocks human tau fibril formation measured by polarization | AID 1468 | K18 P301L tau heparin fibrillization, Alexa594 FP, 6 h | Potency, µM (doses to about 57.7 µM), usual class: inhibitors | P10636 | 0.39% of 280,000 active; active = well fitted curve in the direction sought with a large enough effect; inconclusive = small, poorly fitted or top-dose-only effect, or another doubt; inactive = no such curve, though single readings can be large; an effect the other way counts as inactive or inconclusive; also: nearly all actives have a fitted effect of over 55% in size
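Recombinant K18 P301L […], labeled with Alexa 594 at 0.24 uM over 15 uM unlabeled; heparin inducer 20 uM final; 37 C, 6 hr; FP endpoint.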
Tau fluor counter – counter-screen for tau fibril formation inhibitors | tau K18 P301L (four-repeat tau fragment) Alexa594 fluorescence, heparin fibrillization | Potency, µM (highest dose often 57.7 µM) | 0.93% of 280,000 active | AID 1463; active = well fitted curve in the direction sought with a large enough effect; inconclusive = small, poorly fitted or top-dose-only effect, or another doubt; inactive = no such curve, though single readings can be large; an effect the other way counts as inactive or inconclusive; also: nearly all actives have a fitted effect of over 55% in size
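Human K18 P301L tau (15 uM unlabeled plus 0.24 uM Alexa 594-labeled, final) in 100 mM sodium acetate pH 7 was mixed with compound and 20 uM heparin and incubated 6 hr at 37 C.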
Coupling enz – counter-screen for Giardia aldolase inhibitors: coupling enzyme system; coupling enzyme system counterscreen, AmpLite Red fluorescence; activity change, negative = inhibition, % at 58.2 µM, hits read low; 0.67% of 290,000 active; AID 2472; in the data active = activity change below about -30%
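Final compound at 57.5 uM, incubated 10 min at RT with coupling enzyme reagent (glyceraldehyde-3-phosphate), then 20 min with substrate and AmpLite Red detection. Fluorescence read at 525/598 nm; tests interference with the coupling assay, not aldolase inhibition.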
CASP1 redox cat – caspase-1 inhibition with catalase present | shares compounds with Coupling enz | Potency, µM (titrated, usually from 57.5 µM), actives largely listed as inhibitors | caspase-1 Ac-WEHD-AFC fluorescence rate, catalase buffer | AID 888 | 30 tested, under 10 active
Casp1 confirm – confirmation of allosteric or competitive inhibitors of human caspase-1; purified caspase-1, fluorogenic substrate cleavage; shares compounds with Coupling enz; Potency, µM (doses to about 57.5 µM), hits mostly inhibitors; 20% of 60 active; AID 896
Casp7 confirm – blocks human caspase-7 activity in concentration-response; 60 tested, under 10 active; recombinant caspase-7, fluorogenic substrate cleavage; AID 897; shares compounds with Coupling enz; Potency, µM (highest dose often 57.5 µM), actives largely listed as inhibitors; active = well fitted inhibition curve with a large enough effect in the main read-out, with a control signal flat, not every such curve was filed as active; inconclusive = small, poorly fitted or top-dose-only effect, or a change in a side signal; inactive = no such curve, though single readings can be large or run the other way
Target sequence (P55210 24-198 limits assumed): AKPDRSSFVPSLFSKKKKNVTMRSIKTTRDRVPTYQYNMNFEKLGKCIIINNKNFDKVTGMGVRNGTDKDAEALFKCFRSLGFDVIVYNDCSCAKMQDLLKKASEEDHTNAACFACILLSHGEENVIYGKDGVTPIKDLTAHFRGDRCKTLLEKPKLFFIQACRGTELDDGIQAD
Target sequence (P55210 207-303 limits assumed): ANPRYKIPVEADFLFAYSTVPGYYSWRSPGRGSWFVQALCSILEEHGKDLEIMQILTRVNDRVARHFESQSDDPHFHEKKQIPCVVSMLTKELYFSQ
Casp7 cysteine – caspase-7 inhibition with cysteine present | 60 tested, under 10 active | caspase-7 enzyme with cysteine, fluorogenic substrate, redox counterscreen | shares compounds with Coupling enz | Potency, µM (series often up to 57.5 µM), usual class: inhibitors
Casp7 catalase – inhibits caspase-7 in catalase buffer, redox counter-screen; shares compounds with Coupling enz; Caspase-7 Ac-DEVD-AFC fluorescence rate, catalase buffer; Potency, µM (series often up to 57.5 µM), most hits filed as inhibitors; 30 tested, under 10 active; AID 909
Casp1 cysteine – inhibits caspase-1 in cysteine buffer, redox counter-screen. recombinant caspase-1, fluorogenic substrate, cysteine buffer. shares compounds with Coupling enz. AID 929. 60 tested, under 10 active. Potency, µM (highest dose often 57.5 µM), actives largely listed as inhibitors
A number is an active result; – = inactive; ? = inconclusive; · = no result given. Unless noted, calls follow the shape of the dose curve; as a rule, active = well fitted inhibition curve with a large enough effect in the main read-out, with a control signal flat; inconclusive = small, poorly fitted or top-dose-only effect, or a change in a side signal; inactive = no such curve, though single readings can be large or run the other way.

SMILES	Tau ThT inhib	USP1 inh	Tau fibril FP	Tau fluor counter	Coupling enz	Casp1 confirm	Casp7 confirm	Casp7 cysteine	Casp1 cysteine	others
Cc1ccc(N2C(=O)[C@@H]3[C@H](C2=O)C2c4ccccc4C=CN2[C@@H]3C(=O)c2ccco2)c(C)c1 (some centres undefined)	25µM	4µM	?	–	-42	25µM	?	–	–	CASP1 redox cat=32µM;Casp7 catalase=–
Cc1ccc(CNc2ccc(O)cc2)cc1	3.5µM	?	8.9µM	?	-46	–	–	–	–
O=[N+]([O-])c1ccccc1Nc1c2ccccc2nc2ccccc12	–	–	–	?	–	·	·	·	·
O=C1Nc2ccc(F)cc2C12Nc1ccccc1-c1nnc(SCc3ccccc3)nc1O2 (centres undefined)	?	–	?	?	–	·	·	·	·
CCOC(=O)c1ccc(NC(=O)C2Cc3ccccc3CN2S(=O)(=O)c2ccc(Cl)cc2)cc1 (centres undefined)	–	–	?	–	·	·	·	·	·
CC(C)CSC1=NSC2=NC(=O)/C(=C\c3cccs3)C(=N)N12	–	–	–	–	–	·	·	·	·
Nc1ccc(O)c(C(=O)O)c1	·	·	·	·	-46	–	–	–	–
CN1C(=O)c2ccccc2Sc2ccc(NC(=O)NC3CC3)cc21	–	–	–	–	–	·	·	·	·
C=CCN1C(=O)/C(=C\c2ccco2)C(C(=O)OC)=C1C	–	–	–	–	–	·	·	·	·
